PNC assembly inh: inhibitors of perinucleolar compartment assembly | PC3M PTB-GFP, PNC prevalence imaging, 16 h; stronger effect = lower value | actives 3.1% (n = 140,000) | activity change (PNC), negative = inhibition, % at 10 µM | AID 2417;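 active = readout at or below -70, meaning at least 70% loss of cells showing the perinucleolar compartment, a nuclear body marking cancer cells; inconclusive = readout between -30 and a set limit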
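Read-out is percentage of cells bearing a perinucleolar compartment, from automated 20x imaging of fixed, Hoechst-stained PC3M PTB-GFP cells. Cells were seeded 4 h, then exposed 16 h to compound (23 nl of library stock) in duplicate plates.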
ALOX15B inhib: inhibitors of human 15-lipoxygenase 2 (ALOX15B) | O15296 | purified 15hLO-2, xylenol orange hydroperoxide absorbance | actives 0.56% (n = 110,000) | Potency, µM (titrated, usually from 57.1 µM), most hits filed as inhibitors; note: nearly all actives have a fitted effect of over 60% in size
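Screening format was qHTS against 50 nM purified 15hLO-2 in Hepes pH 7.5 with detergent. Activity follows hydroperoxide formation from 45 uM arachidonic acid, measured as 573:405 nm absorbance ratio of the ferric-xylenol orange complex.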
12-hLO inh: inhibitors of human 12-lipoxygenase (ALOX12); P18054; purified 12-hLO, xylenol orange hydroperoxide absorbance; Potency, µM (doses to about 57.1 µM), hits mostly inhibitors; actives 0.12% (n = 150,000); AID 1452; note: nearly all actives have a fitted effect of over 55% in size
Target sequence (P18054 whole entry, looked up): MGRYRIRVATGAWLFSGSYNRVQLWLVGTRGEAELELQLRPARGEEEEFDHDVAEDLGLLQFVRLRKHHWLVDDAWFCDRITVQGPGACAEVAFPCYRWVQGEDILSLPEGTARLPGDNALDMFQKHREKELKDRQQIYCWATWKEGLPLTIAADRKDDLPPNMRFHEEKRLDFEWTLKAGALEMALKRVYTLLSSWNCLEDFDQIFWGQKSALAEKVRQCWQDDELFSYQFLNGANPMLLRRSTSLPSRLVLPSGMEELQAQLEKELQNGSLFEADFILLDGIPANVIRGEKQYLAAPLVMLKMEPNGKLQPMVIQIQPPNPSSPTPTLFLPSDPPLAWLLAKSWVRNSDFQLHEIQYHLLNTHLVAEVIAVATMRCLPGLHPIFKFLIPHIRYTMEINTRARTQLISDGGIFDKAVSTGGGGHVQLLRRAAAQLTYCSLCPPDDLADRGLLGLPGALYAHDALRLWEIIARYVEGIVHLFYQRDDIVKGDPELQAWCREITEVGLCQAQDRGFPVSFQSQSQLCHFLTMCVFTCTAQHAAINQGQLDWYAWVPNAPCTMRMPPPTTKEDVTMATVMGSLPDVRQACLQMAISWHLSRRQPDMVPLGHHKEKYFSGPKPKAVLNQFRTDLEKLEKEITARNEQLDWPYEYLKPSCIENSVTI
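Xylenol orange chromogenic assay: hydroperoxide from 12hLO oxidises Fe(II), giving red-shifted Fe(III)-XO absorbance. Conditions: 150 nM enzyme, 40 uM arachidonic acid, 25 mM Hepes pH 7.0, 0.01% Triton X-100, 30 min, room temperature.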
Of the large screens only hits and unclear results are named; the others gave an inactive call. Most compounds without a hit are left out; they make up all but 3.1% or so of the library. Unless noted, calls come from the whole dose curve; as a rule, active = well fitted curve in the direction sought with a large enough effect; inconclusive = small, poorly fitted or top-dose-only effect, or another doubt; inactive = no such curve, though single readings can be large; an effect the other way counts as inactive or inconclusive.

Cn1c(=O)c2c(nc(CN3CCC(C(N)=O)CC3)n2Cc2ccccc2F)n(C)c1=O	PNC assembly inh -115
COc1ccc(/C=C/C(=O)c2cccs2)cc1OC	none (no result: PNC assembly inh)
CC(=O)c1c(O)c(C)c(O)c2c1OC1=CC(=O)C(C(C)=O)C(=O)[C@@]12C (some centres undefined)	none (no result: PNC assembly inh)
COC(=O)C1C(O)CC[C@H]2CN3CCc4c([nH]c5ccccc45)C3C[C@H]12 (some centres undefined)	none (no result: PNC assembly inh)
CCCCCC(=O)/C=C/[C@H]1[C@H](O)CC(=O)[C@@H]1C/C=C\CCCC(=O)O	none (no result: PNC assembly inh, ALOX15B inhib)
COc1ccc(CC(=O)Nc2cccc(C)n2)cc1OC	PNC assembly inh -80.9 (no result: ALOX15B inhib)
CCC1C2CN(C(C)=O)CC=C2C(C#N)=C(N)C1(C#N)C#N (centres undefined)	none
COC(=O)CNC(=O)C(C)NC(=O)OCc1ccccc1 (centres undefined)	PNC assembly inh -127
Cc1cc(C)c(S(=O)(=O)N(CC(=O)NCc2cccnc2)C2CCCCC2)c(C)c1	PNC assembly inh -87.6
Cc1ccc(S(=O)(=O)Cc2ccc(C(=O)NCc3ccc4c(c3)OCO4)o2)cc1	PNC assembly inh -107.0
CCOC(=O)c1c(C)nc2sc3c(=O)n(-c4ccc(C(C)=O)cc4)cnc3c2c1-c1ccc(OC)cc1	none
OC[C@H]1O[C@H](n2cnc3c(NC4CCCC4)nc(Cl)nc32)[C@@H](O)[C@@H]1O	none (no result: PNC assembly inh)
CCOCCCNC(=O)C(C)NS(=O)(=O)c1ccc(C)cc1 (centres undefined)	PNC assembly inh -90
S=C(NC1CCCCC1)NC1CCCCC1	none (no result: PNC assembly inh)
CCn1nc(C(=O)Nc2nc3ccccc3[nH]2)c2ccccc2c1=O	PNC assembly inh -89.0 (no result: ALOX15B inhib)
CCOC(=O)/C(C#N)=C1\C=CN(C)C(C)=N1	PNC assembly inh -100 (no result: ALOX15B inhib)
CC1=NN(C(=O)c2ccc(Cn3cc(Br)c([N+](=O)[O-])n3)o2)C(O)(C(F)(F)F)C1 (centres undefined)	PNC assembly inh -114 (no result: ALOX15B inhib)
Cn1cccc1C(=O)N1CCC2(CC1)CN(c1ccccn1)C2	none (no result: PNC assembly inh)
Nc1cccc(N)c1	none (no result: PNC assembly inh)
O=C1c2cccc3c([N+](=O)[O-])ccc(c23)C(=O)N1c1ccc(Cl)cn1	none
Cc1ccc(-c2nnc(SCC#N)n2N)cc1	PNC assembly inh -82.7
Cc1ccc(OCC2Cn3c(nc4c3c(=O)[nH]c(=O)n4C)O2)cc1 (centres undefined)	PNC assembly inh -103.4
CCCOc1ccc(C(=O)N2CCCC2C(=O)O)cc1 (centres undefined)	none
O=C(NCc1cccnc1)c1ccc(Cl)c(Cl)c1	PNC assembly inh inconclusive
O=C(O)[C@@H]1CCCN1	none (no result: PNC assembly inh)
O=C(c1csnn1)N1CCC2(CCN(Cc3ccccc3)CC2)CC1	none (no result: PNC assembly inh)
C=CCSC1=N/C(=C\c2ccc3c(c2)OCO3)C(=O)S1	none
CCCCNC(=O)C(c1ccc(OCC(=O)OC)c(C(=O)OC)c1)N(CCc1ccccn1)C(=O)CCCCCN1C(=O)NC(c2ccc(-c3ccccc3)cc2)C(C(=O)OCc2ccccc2)=C1C (centres undefined)	none (no result: PNC assembly inh)
CC1=C(C#N)c2nc(N)c(C#N)c(C)c2/C1=C\c1ccc(C)cc1	ALOX15B inhib 25µM
COc1ccc(CCNC(=O)Cn2cnc3c(nnn3Cc3ccccc3F)c2=O)cc1OC	PNC assembly inh -118.9 (no result: ALOX15B inhib)
COc1ccc2nc(NC(=O)c3cccc(OCc4c(C)noc4C)c3)sc2c1	PNC assembly inh -91, 12-hLO inh inconclusive
Cc1ccc(NS(=O)(=O)N(C)C)cc1	PNC assembly inh -100.0 (no result: ALOX15B inhib)
COc1cc(OC)cc(-c2n[nH]c(=S)n2-c2ccc3c(c2)OCO3)c1	PNC assembly inh -104 (no result: ALOX15B inhib)
O=C(c1ccc(COc2ccc(F)cc2)o1)n1cccn1	none
O=C1NC2(CCCCC2)C(=O)N1c1ccccc1	none
CCOCCCNC(=O)C1CCN(S(=O)(=O)c2ccc(C)cc2)CC1	none (no result: ALOX15B inhib)
Cn1c(=O)cc(NCc2ccccc2)[nH]c1=O	PNC assembly inh -91
CCc1cc(-c2n[nH]c(=S)n2C(C)c2ccccc2)cs1 (centres undefined)	12-hLO inh 16µM
CCCOc1ccc(N2C(=O)CC(SC(=NC)Nc3ccc(F)cc3)C2=O)cc1 (centres undefined)	none
CCCN1CNC(=S)N(c2cc(C)ccc2C)C1	PNC assembly inh -100 (no result: ALOX15B inhib)
COc1ccc(C(=O)N2CCC3(CC2)CN(Cc2ccc(C#N)cc2)C3)cc1	none (no result: PNC assembly inh)
CN(C)Cc1ccccc1-c1nc(N(C)C)c2ccccc2n1	none (no result: PNC assembly inh, 12-hLO inh)
CCOC(=O)C1=C(c2ccccc2)N2CCS(=O)(=O)N=C2S1	PNC assembly inh -83
C[C@@H](CCc1ccccc1)NC[C@H](O)c1ccc(O)c(C(N)=O)c1	none (no result: PNC assembly inh)
CS(=O)(=O)N1CCC[C@@]2(CCN(C(=O)Nc3ccccc3)C2)C1	none (no result: PNC assembly inh)
O=C(NCCCn1ccnc1)c1cc2ccccc2oc1=O	none (no result: ALOX15B inhib)
COc1ccc(NC(=O)N2CC3(CCN(C(=O)c4ccncc4)CC3)C2)cc1	none (no result: PNC assembly inh)
COC(=O)C1=C(C(=O)OC)[C@@H]2N(C)c3ccc(OC)cc3[C@@]23C[C@@H](C(=O)OC)N(C(=O)c2cccs2)C3=N1	none (no result: PNC assembly inh, ALOX15B inhib)
OCCSCc1ccccc1	none (no result: PNC assembly inh)
CON(c1nc(N(C)C)nc(N(C)C)n1)S(=O)(=O)c1ccccc1Cl	PNC assembly inh -100.0
CCCCCOC(=O)c1ccccc1C(=O)O	PNC assembly inh inconclusive
CCCCNC(=O)CSc1nc2ccccc2n1S(=O)(=O)c1ccc(Br)cc1	none (no result: ALOX15B inhib)
CCNC(=S)NS(=O)(=O)c1ccc(C)cc1	PNC assembly inh -84.9 (no result: ALOX15B inhib)
Cc1c(NC(=O)C(C)OC(=O)c2cc(Cl)nc(Cl)c2)c(=O)n(-c2ccccc2)n1C (centres undefined)	none (no result: ALOX15B inhib)
CN1/C(=C/C=C(/C#N)C(N)=O)C(C)(C)c2ccccc21	PNC assembly inh -85, ALOX15B inhib inconclusive
Cc1noc(C)c1-c1nccc(Nc2ccc(F)cc2)n1	none (no result: PNC assembly inh, 12-hLO inh)
CCN(CC)CCC(=O)Nc1ccc2c(c1)N(C(=O)CN(CC)CC)c1ccccc1CC2	none
Cc1nn(-c2ccccc2)c(C)c1/C=N/NC(=O)c1cc(-c2cccc3ccccc23)n[nH]1	none (no result: ALOX15B inhib)
Cc1noc(C)c1C(=O)N1CCC2(CCCN(Cc3ccc(C#N)cc3)C2)CC1	none (no result: PNC assembly inh)
COc1cc(C)c2c(=O)cc(-c3ccccc3)oc2c1	none (no result: PNC assembly inh)
COc1ccc(CCn2c(Br)nc3c2c(=O)[nH]c(=O)n3C)cc1	PNC assembly inh -82.3
CCOC(=O)N1CC=C2C(C#N)=C(N)C(C#N)(C#N)[C@H](c3cccs3)C2C1 (some centres undefined)	PNC assembly inh -100 (no result: ALOX15B inhib)
CCOC(=O)c1[nH]c(C)c(C(=O)OCC)c1C	none
O=C(COc1ccc(S(=O)(=O)N2CCCC2)cc1Cl)NCc1ccc2c(c1)OCO2	PNC assembly inh -107.1
O=c1n(-c2ccccc2)c(=O)n2n1CCCC2	PNC assembly inh -120
CCCN1CNC(=S)N(c2cccc(C)c2C)C1	none
COC(=O)[C@@]1(Cc2ccc(OC)cc2)[C@H]2c3cc(C(=O)N4CCCC4)n(CCc4c[nH]c5ccc(OC)cc45)c3C[C@H]2CN1C(=O)c1ccccc1	none (no result: PNC assembly inh)
CCOC(=O)CCCN	none (no result: PNC assembly inh)
CCOc1ccc(-c2nc(CSc3nnc(N)s3)cs2)cc1	none
CC1=C(C(=O)Nc2ccccc2C)C2(CCCCC2)C(C(N)=O)C(=S)N1 (centres undefined)	PNC assembly inh -85 (no result: ALOX15B inhib)
C[C@@H]1CCC[C@H](C)N1	none (no result: PNC assembly inh)
Cc1nc(N=Nc2cc(S(=O)(=O)O)ccc2S(=O)(=O)O)c(COP(=O)(O)O)c(C=O)c1O	none (no result: PNC assembly inh)
COc1ccc(NC(=O)c2cc(S(=O)(=O)NCC3COc4ccccc4O3)ccc2F)cc1 (centres undefined)	none (no result: ALOX15B inhib)
COC(=O)[C@@]1(Cc2ccccc2)[C@H]2c3cc(C(=O)N(C)C)n(Cc4cc(F)c(F)c(F)c4)c3C[C@H]2CN1C(=O)c1ccccc1	none (no result: PNC assembly inh)

From PubChem
